Assay outcomes (PubChem BioAssay)
In the library only some 12% were active in any assay of this set; here they are far more common.
HP1b binding inh – HP1-beta chromodomain-methylated histone interaction inhibition | P83916 | AlphaScreen HP1-beta / biotin-H3K9me3 peptide binding | Potency, µM (series often up to 114 µM), inactives show top-dose activity change, negative = inhibition, usual class: inhibitors | 390,000 tested, 0.56% active; note: nearly all actives have a fitted effect of over 70% in size
Target sequence (P83916 whole entry, looked up): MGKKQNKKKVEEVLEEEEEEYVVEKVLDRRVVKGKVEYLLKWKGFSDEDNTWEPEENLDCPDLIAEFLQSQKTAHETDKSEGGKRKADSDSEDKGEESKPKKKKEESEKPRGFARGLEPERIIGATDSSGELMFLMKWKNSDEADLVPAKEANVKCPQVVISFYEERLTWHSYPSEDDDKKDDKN
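Compound inhibition of the preformed complex between 50 nM HP1-beta and 50 nM biotinylated H3K9me3 peptide was read by AlphaScreen. Buffer was PBS pH 7.4 with 0.01% Tween-20. Incubations ran 30 min at room temperature, with 10 ug/mL donor/acceptor beads.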
G9a inh – G9a (human) methyltransferase inhibition; 350,000 tested, 8.8% active; Q96KQ7; G9a H3K9 monomethylation, AlphaScreen, 2 h; Potency, µM (highest dose often 102 µM), inactives show at the highest dose activity, negative = inhibition, actives largely listed as inhibitors; note: % is set by controls: 0 for no effect and ±100 for the full control effect; nearly all actives have a fitted effect of over 75% in size
Target sequence (Q96KQ7 913-1193 limits assumed): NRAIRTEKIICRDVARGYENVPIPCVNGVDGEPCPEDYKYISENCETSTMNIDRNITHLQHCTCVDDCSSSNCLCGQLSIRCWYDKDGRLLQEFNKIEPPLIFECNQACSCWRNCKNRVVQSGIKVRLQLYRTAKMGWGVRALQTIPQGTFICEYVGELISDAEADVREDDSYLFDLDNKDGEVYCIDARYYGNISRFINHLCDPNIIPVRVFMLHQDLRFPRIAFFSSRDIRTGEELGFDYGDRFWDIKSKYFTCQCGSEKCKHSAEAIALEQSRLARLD
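Readings reflect AlphaScreen signal from monomethyl-H3K9 antibody detection. HMT at 20 nM; substrate b-H3K9 500 nM; cofactor SAM 20 uM; 2 h RT reaction; compounds tested as titrations in qHTS with 15 min preincubation.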
L3MBTL1 block – L3MBTL1 (human) inhibition | Q9Y468 | AlphaScreen L3MBTL1–H3K9me1 peptide binding | Potency, µM (highest dose often 57.1 µM), without a hit: at the highest dose activity, negative = inhibition, actives largely listed as inhibitors | 230,000 tested, 0.66% active | AID 485360; note: % is set by controls: 0 for no effect and ±100 for the full control effect; nearly all actives have a fitted effect of over 60% in size
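Displacement of a biotinylated histone H3(1-15) peptide monomethylated at Lys9 (75 nM) from L3MBTL1 (50 nM) was measured by AlphaScreen after a 30 min room-temperature compound incubation; cefsulodin titration served as intraplate control.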
JMJD2A Tudor inh – inhibitors of human JMJD2A Tudor domain | O75164 | AlphaScreen JMJD2A-Tudor / H3K4me3 peptide binding | Potency, µM (top dose mostly 114 µM), for inactives: top-dose activity change, negative = inhibition, actives largely listed as inhibitors | 390,000 tested, 4.4% active; note: % is set by controls: 0 for no effect and ±100 for the full control effect; nearly all actives have a fitted effect of over 50% in size
Sfp PPTase inh – Sfp phosphopantetheinyl transferase inhibition | 310,000 tested, 3.5% active | Potency, µM, for the others: largest response in the series, negative = inhibition, most hits filed as inhibitors | Q9F4F7 | Biochemical Sfp PPTase activity, qHTS;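 note: the enzyme is Sfp with the accession as filed and its product quenches rhodamine fluorescence; 0% = enzyme reaction without inhibitor and -100% = no enzyme wells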
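Compounds were incubated with enzyme (final 15 nM) for 15 min at room temperature before substrate addition started the reaction. Fluorescence at 525 nm excitation, 598 nm emission was recorded immediately and after 30 minutes.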
BAZ2B inh – BAZ2B (human) inhibition | Q9UIF8 | AlphaScreen BAZ2B-H3K14Ac peptide displacement | Potency, µM (titrated, usually from 114 µM), for inactives: at the top dose activity change, negative = inhibition, actives largely listed as inhibitors | 360,000 tested, 4.4% active | AID 504333; note: % is set by controls: 0 for no effect and ±100 for the full control effect; nearly all actives have a fitted effect of over 60% in size
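Multi-concentration screen (max 110 uM) measuring displacement of acetylated histone H3 peptide from BAZ2B by AlphaScreen, using 50 nM protein, 50 nM peptide and 10 ug/mL streptavidin donor plus Ni-chelate acceptor beads.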
The depositor's hits bear a star; ? = inconclusive; nt = not tested or not shown; ! = repeats disagree; [ ] = remark or other dose. Calls come from the whole dose curve; as a rule, active = well fitted curve in the direction sought with a large enough effect; inconclusive = small, poorly fitted or top-dose-only effect, or another doubt; inactive = no such curve, though single readings can be large; an effect the other way counts as inactive or inconclusive. Potency is the fitted concentration of half-maximal effect.

SMILES | HP1b binding inh | G9a inh | L3MBTL1 block | JMJD2A Tudor inh | Sfp PPTase inh | BAZ2B inh
Cc1c(/C=N/NC(N)=O)c2ccccn2c1C(=O)c1ccncc1 | 4.1% | 44.7µM* | -12.6% | ? | 1.3% | -37.1%
O=C(NCCNC(=O)c1ccccn1)c1ccc(-c2ccccc2)cc1 | 21.9% | 2.2% | -0.4% | -10.3% | 15.4% | -7.7%
Cc1nc(SCC(=O)NC(=O)NC2CCCCC2)nc(C)c1C | 37.9% | 14.1µM* | nt | -26.1% | 50.1µM* | 10.6%
O=C(CCC(=O)N1CCOCC1)NCc1cccc(C(F)(F)F)c1 | 41.4% | 2.6%[12.7 µM] | 10.5% | -1.3% | nt | -2.5%
CCn1c(SCC(=O)N2CCN(c3ccc(Cl)cc3)CC2)nc2ccccc2c1=O | -18.9% | 2µM* | 1.3% | -31.5% | -12.8% | 50.1µM*
CCN(CC)S(=O)(=O)c1ccc(N2CCOCC2)c(NC(=O)c2cc(C)cc(C)c2)c1 | 9.1% | -0.4%[59 µM] | 5.4% | -8.7% | -4.6% | 10.4%
CCN(CC)c1ccc(S(=O)(=O)N2CCOCC2)cc1NC(=O)COC(=O)C1=COCCO1 | 57.1% | nt | nt | 1.0% | nt | nt
Cc1ccc2ccccc2[n+]1CCCS(=O)(=O)[O-] | 55.2% | 50.1µM* | -10.4% | -18.0% | 24.1% | -28.8%
c1ccc(COc2ccc(OCCCCN3CCCCC3)cc2)cc1 | -37.9% | 8.91µM* | nt | 7.08µM* | -32.5% | 39.8µM*
Cn1c(=O)c2c(SCC(=O)N3CCc4ccccc43)nc(-c3ccccc3Cl)nc2n(C)c1=O | 6.9%[57 µM] | ? | nt | -14.9% | nt | 5.5%
Cc1ccc(CCNC(=O)c2cc3cc4cc(C)ccc4nc3s2)cc1 | 18.8%[57 µM] | 3.8%[59 µM] | nt | -4.2% | nt | 2.4%
CN(C)CCNC(=O)COc1ccc(C23CC4CC(CC(C4)C2)C3)cc1 | -17.8% | 50.1µM* | -10.6% | -30.8% | -7.4% | -31.3%
Cc1ccc(N2C(=O)N(CC(=O)N3c4ccccc4CC3C)C(=O)C2C)cc1 (stereo unspecified) | 15.7% | 44.7µM* | -8.8% | -15.9% | nt | -4.6%
COc1ccc(NC2=C(C)C(=O)CC2)cc1 | 40.9% | 1.6%[2.33 µM] | nt | 2.6% | 12.6% | 56.2µM*
CCn1c(=O)n(CC)c2cc(N3CCCCC3)c(NC(=O)Nc3ccccc3C(F)(F)F)cc21 | 0.5% | -45.6%[59 µM] | nt | ? | nt | ?
Cc1ccc2[nH]c(=O)c(CN(Cc3ccco3)Cc3nnnn3Cc3ccccc3)cc2c1 | 4.8%[57 µM] | nt | nt | -28.5%[57.1 µM] | nt | nt
COc1cccc(-c2nn[nH]n2)c1O | 26.6% | 3.55µM* | 7.6% | ? | 50.1µM* | 56.2µM*
CCOC(=O)c1c(-c2ccccc2Cl)csc1NC(=O)c1cc(S(=O)(=O)N2CCOCC2)ccc1C | ? | 7.94µM* | -9.0% | -13.4% | ? | -27.3%
Cc1ccc(S(=O)(=O)CC(O)COc2ccc(C#N)cc2)cc1 (stereo unspecified) | 6.0% | 23.4%[59 µM] | 4.1% | -11.0% | 5.9% | 4.4%
COc1ccccc1CNC(=O)C(NS(=O)(=O)c1cccs1)C(C)C (stereo unspecified) | 37.4% | -11.4%[59 µM] | nt | -8.9% | nt | 0.5%
Clc1ccc(C2=CSC3=NCCN23)c(Cl)c1 | 17.9% | nt | nt | -18.4% | nt | nt
O=C(NCCCCc1ccccc1)C12CN(Cc3ccccc3)CC1C(c1cccc([N+](=O)[O-])c1)=NO2 (stereo unspecified) | -21.8% | ? | -6.3% | -35.4% | 8.4% | -26.4%
Cc1nc2cc(N3CCCCC3)c(NC(=O)c3ccncc3)cc2c(=O)n1Cc1ccccc1 | 29.4% | 7.8%[59 µM] | nt | -6.9% | 13.4% | 9.4%
Cc1ccc(S(=O)(=O)N(C#N)c2nc(C)cc(C)n2)cc1 | 56.0% | 44.7µM* | nt | -13.6% | 5.3% | ?
COCCN(C(=O)c1cc2c(s1)CCC2)c1c(N)n(CC(C)C)c(=O)[nH]c1=O | 20.3% | -45.1%[12.7 µM] | ? | ? | nt | 56.2µM*
COc1ccc(-c2cc(C(C)=O)c(C)n2CCC(=O)Nc2ccc(C)c(Cl)c2)cc1 | 24.2% | -9.9%[59 µM] | nt | -3.8% | nt | 0.0%
CC(=O)C1=C(C)NC(SCC(=O)c2ccc(Cl)cc2Cl)=C(C#N)C1c1ccco1 (stereo unspecified) | 22.5% | ? | -3.6% | ? | 44.7µM* | -5.8%
O=C(Nc1ccc2c(c1)N(C1CCCC1)C(=O)c1ccccc1S2)c1ccc(F)cc1 | -8.2% | 2.2%[59 µM] | nt | -24.7% | nt | -5.5%
Cc1noc(C)c1S(=O)(=O)Nc1ccccc1N1CCOCC1 | 32.3% | 4.4% | 3.6% | 8.3% | 11.2% | -0.8%
